Results from PubChem BioAssay (EPA / NIEHS).
Records with an inconclusive call do not appear. Some compounds were tested as several samples or in several runs, with calls that do not always agree. Activity calls are given as the source filed them. How the source made its calls, unless noted: active means hit-call score of the fitted dose curve at least 0.9, where 1 is the maximum; inconclusive means response in the unintended direction; inactive means score below 0.9.

What was measured:
[1] = read-out: UDP glucuronosyltransferase (UGT1A1), UGT1A1 (gene 54658); experiment: LTEA_HepaRG_UGT1A1: Life Technologies and Expression Analysis (LTEA) Assay for UDP glucuronosyltransferase (UGT1A1) using HepaRG (AID 2283538; active means hit-call score of the fitted dose curve at least 0.9, where 1 is the maximum; inactive means score below 0.9); conditions: mRNA level, 48 h; actives raise or lower the signal
Summary of the method: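 UGT1A1 transcript level, measured by qRT-PCR with three housekeeping genes for normalization, after 48 h treatment of human HepaRG cells (0.5% DMSO, duplicates, up to 100 uM, half-log steps, 8 points). Curves fit both directions against DMSO baseline.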

[2] = read-out: UDP glucuronosyltransferase (UGT1A6), UGT1A6 (gene 54578); experiment: LTEA_HepaRG_UGT1A6: Life Technologies and Expression Analysis (LTEA) Assay for UDP glucuronosyltransferase (UGT1A6) using HepaRG (AID 2283539; active means hit-call score of the fitted dose curve at least 0.9, where 1 is the maximum; inactive means score below 0.9); conditions: mRNA level, 48 h; actives raise or lower the signal
Summary of the method: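 Human HepaRG cells were dosed for 48 h in serum-free induction medium with 0.5% DMSO vehicle, eight-point half-log series from 100 uM, in duplicate. UGT1A6 mRNA was measured by qRT-PCR, normalized to ACTB, GAPDH, POLR2A, and fitted bidirectionally against DMSO.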

[3] = read-out: X-box binding protein 1 (XBP1), XBP1 (gene 7494); experiment: LTEA_HepaRG_XBP1: Life Technologies and Expression Analysis (LTEA) Assay for X-box binding protein 1 (XBP1) using HepaRG (AID 2283540; active means hit-call score of the fitted dose curve at least 0.9, where 1 is the maximum; inactive means score below 0.9); conditions: mRNA level, 48 h; actives raise or lower the signal
Summary of the method: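 Differentiated human HepaRG cells in serum-free induction medium were exposed in duplicate for 48 h to eight half-log concentrations up to 100 uM in 0.5% DMSO. XBP1 mRNA was quantified by qRT-PCR, normalised to ACTB, GAPDH and POLR2A, with bidirectional fitting against DMSO.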

[4] = LTEA_HepaRG_LDH_cytotoxicity: Cytotoxicity Assessment in the Life Technologies and Expression Analysis (LTEA) Assay (AID 2283563);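 on AC50: LDH activity released into spent culture medium as a marker of cell death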
Summary of the method: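 Differentiated human HepaRG cells, plated 48 h beforehand, were switched to serum-free induction medium and exposed for 48 h to eight half-log concentrations (top 100 uM) in 0.5% DMSO. LDH was measured in spent medium; activity was fitted relative to DMSO vehicle.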

[5] = molecular target: Cellular tumor antigen p53 (Homo sapiens) (UniProt P04637); experiment: TOX21_p53_BLA_p2_ratio: Tox21 HCT-116 p53 Agonism Beta-lactamase Assay, Ratio, Phase 2 (AID 2283592)
Summary of the method: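 Ratio endpoint: beta-lactamase cleavage of CCF4-AM, blue (460 nm) over green (530 nm). HCT116 reporter line; 16 h treatment, 37C; substrate 2 h RT.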

[6] = TOX21_p53_BLA_p3_viability: Viability Assessment in the Tox21 HCT-116 p53 Agonism Beta-lactamase Assay, Phase 3 (AID 2283593);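 further: cells exposed to compound for 16 h before reading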
Summary of the method: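 HCT116 cells, 4000/well, dosed 5 h after plating by pin transfer (217-fold dilution from DMSO stock) and incubated 16 h at 37C, 5% CO2. Viability read as ATP luminescence with CellTiter-Glo after 30 min at room temperature.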

[7] = molecular target: Cellular tumor antigen p53 (Homo sapiens) (UniProt P04637); experiment: TOX21_p53_BLA_p3_ratio: Tox21 HCT-116 p53 Agonism Beta-lactamase Assay, Ratio, Phase 3 (AID 2283596)
Summary of the method: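 Cells were seeded at 4000/well, rested 5 h at 37C, then dosed with DMSO compound solutions (217-fold dilution) for 16 h. CCF4-AM substrate was loaded for 2 h at room temperature, and the 460/530 nm emission ratio was fitted for gain of signal versus DMSO.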

[8] = molecular target: Cellular tumor antigen p53 (Homo sapiens) (UniProt P04637); experiment: TOX21_p53_BLA_p5_ratio: Tox21 HCT-116 p53 Agonism Beta-lactamase Assay, Ratio, Phase 5 (AID 2283599)
Summary of the method: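 HCT-116 p53-bla cells (4000/well) plated 5 h, dosed with compound (217-fold DMSO dilution) for 16 h at 37 C; CCF4-AM substrate 2 h at room temperature. Activity is the 460/530 nm emission ratio (405 nm excitation), fitted in gain-of-signal direction versus DMSO.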

[9] = TOX21_p53_BLA_p5_viability: Viability Assessment in the Tox21 HCT-116 p53 Agonism Beta-lactamase Assay, Phase 5 (AID 2283600)
Summary of the method: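 Luciferase-coupled ATP quantitation of cells treated for 16 h (37C, 5% CO2) with test chemicals delivered in DMSO via a 217-fold dilution; 4000 cells/well; reagent incubated 30 min at room temperature before luminescence reading.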

[10] = molecular target: Cellular tumor antigen p53 (Homo sapiens) (UniProt P04637); experiment: TOX21_p53_BLA_p4_ratio: Tox21 HCT-116 p53 Agonism Beta-lactamase Assay, Ratio, Phase 4 (AID 2283601)
Summary of the method: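 HCT-116 p53 beta-lactamase reporter cells (4000/well) preincubated 5 h, then compound (217-fold dilution of DMSO stock) for 16 h at 37C. CCF4-AM substrate added 2 h at room temperature; 460/530 nm emission ratio fitted upward versus DMSO.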

[11] = Tanguay_ZF_120hpf_MORT_legacy: (Legacy) Oregon State University Tanguay Lab 120 Hour Post-fertilization zebrafish Assay for Mortality (AID 2283633)
Summary of the method: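 Dechorionated Tropical 5D wild-type zebrafish embryos, one per well from 6 hpf, were statically exposed at 28C in the dark until 120 hpf (0.64% DMSO final). Mortality was scored as present/absent by brightfield microscopy, fitted positively versus DMSO.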

[12] = Tanguay_ZF_120hpf_YSE_legacy: (Legacy) Oregon State University Tanguay Lab 120 Hour Post-fertilization zebrafish Assay for Yolk Sac Edema (AID 2283634)
Summary of the method: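 Tropical 5D wild-type embryos, dechorionated with pronase at 4 hpf, were exposed singly from 6 hpf to 120 hpf under static, sealed, dark conditions at 28C with 0.64% DMSO final. Yolk sac edema was scored present/absent by brightfield microscopy.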

[13] = Tanguay_ZF_120hpf_AXIS_legacy: (Legacy) Oregon State University Tanguay Lab 120 Hour Post-fertilization zebrafish Assay for Body Axis Malformation (AID 2283635)
Summary of the method: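 Tropical 5D wild-type zebrafish embryos, dechorionated with pronase at 4 hpf, were placed singly in wells at 6 hpf and exposed statically to test chemical (0.64% DMSO final) at 28C until 120 hpf, then scored by brightfield for body axis defects.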

[14] = Tanguay_ZF_120hpf_SNOU_legacy: (Legacy) Oregon State University Tanguay Lab 120 Hour Post-fertilization zebrafish Assay for Snout Malformation (AID 2283637)
Summary of the method: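 Binary brightfield scoring of snout malformation at 120 hpf. Dechorionated 5D wild-type embryos, one per well, static exposure from 6 hpf at 28C, sealed and dark; final DMSO 0.64% (vol/vol), DMSO as baseline; 5uM trimethyltin chloride positive control.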

[15] = Tanguay_ZF_120hpf_JAW_legacy: (Legacy) Oregon State University Tanguay Lab 120 Hour Post-fertilization zebrafish Assay for Jaw Malformation (AID 2283638)
Summary of the method: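 Tropical 5D wild-type embryos, dechorionated with pronase at 4 hpf, were placed singly per well at 6 hpf and statically exposed at 28C until 120 hpf (0.64% DMSO final). Jaw malformation scored as present/absent by brightfield microscopy at 120 hpf, analyzed relative to DMSO.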

[16] = Tanguay_ZF_120hpf_OTIC_legacy: (Legacy) Oregon State University Tanguay Lab 120 Hour Post-fertilization zebrafish Assay for Otic Vesicle Malformation (AID 2283639)
Summary of the method: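 Binary scoring of otic vesicle defects at 120 hpf in zebrafish (Tropical 5D) held under static exposure at 28C, sealed and shaded, with final DMSO 0.64%. Embryos dying by 24 or 120 hpf excluded; fitted positively against DMSO.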

[17] = TOX21_p53_BLA_p2_viability: Viability Assessment in the Tox21 HCT-116 p53 Agonism Beta-lactamase Assay, Phase 2 (AID 2283591);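 further: compound exposure lasted 16 h at 37 °C; actives lower the ATP signal meaning cytotoxicity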
Summary of the method: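 HCT116 p53-bla cells, 4000/well, dosed after 5 h plating (217-fold dilution of DMSO stocks) and incubated 16 h at 37C. Viability taken as cellular ATP by CellTiter-Glo luminescence after 30 min RT; signal loss marks cytotoxicity.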

[18] = Tanguay_ZF_120hpf_EYE_legacy: (Legacy) Oregon State University Tanguay Lab 120 Hour Post-fertilization zebrafish Assay for Eye Malformation (AID 2283636);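 further: binary presence or absence of eye malformation scored by brightfield in 120 hpf larvae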
Summary of the method: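 5D wild-type embryos, pronase-dechorionated at 4 hpf; static exposure 6–120 hpf, 28C, dark; DMSO 0.64% final; 5uM trimethyltin chloride positive control. Binary eye-defect scoring at 120 hpf; dead embryos not scored.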

[19] = ATG_XTT_Cytotoxicity: Cytotoxicity Assessment in the Attagene TRANS-FACTORIAL HepG2 Assay (AID 2283584)
Summary of the method: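 HepG2 human liver cells, transiently transfected with multiple GAL4-UAS reporter units, were dosed and read at 24 h by XTT as cell number. Loss of signal was fitted relative to DMSO negative control baseline.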

[20] = TOX21_p53_BLA_p4_viability: Viability Assessment in the Tox21 HCT-116 p53 Agonism Beta-lactamase Assay, Phase 4 (AID 2283597);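 further: hits lower the luminescence signal meaning cytotoxicity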
Summary of the method: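 Cytotoxicity was inferred from loss of CellTiter-Glo luminescence. HCT116 cells had been dosed with compounds after 5 h plating, incubated 16 h at 37C and 5% CO2, and exposed to the CCF4-AM substrate for 2 h.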

Measured: AC50

Cellular tumor antigen p53 (Homo sapiens), sequence (P04637 whole entry, looked up): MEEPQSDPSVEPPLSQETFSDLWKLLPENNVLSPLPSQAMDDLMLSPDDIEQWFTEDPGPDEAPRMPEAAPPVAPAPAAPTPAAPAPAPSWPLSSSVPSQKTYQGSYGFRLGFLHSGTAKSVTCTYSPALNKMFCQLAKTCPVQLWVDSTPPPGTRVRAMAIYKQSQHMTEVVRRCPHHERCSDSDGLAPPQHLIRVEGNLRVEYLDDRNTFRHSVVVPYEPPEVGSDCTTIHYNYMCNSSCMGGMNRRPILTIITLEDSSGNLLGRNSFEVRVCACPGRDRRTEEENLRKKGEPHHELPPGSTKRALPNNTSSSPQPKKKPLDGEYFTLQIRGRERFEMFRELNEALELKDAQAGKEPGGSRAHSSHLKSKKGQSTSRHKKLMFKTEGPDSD

CNC(=O)[C@H]1O[C@@H](n2cnc3c(NCc4cc(Cl)ccc4OCc4cc(C)no4)ncnc32)[C@H](O)[C@@H]1N
inactive: [1] | [2] | [3] | [4] | [5] | [6] | [7] | [8] | [9] | [10] | [11] | [12] | [13] | [14] | [15] | [16]

CCCCCCCCCCCCCCCC
inactive: [1] | [2] | [3] | [4] | [17] | [5] | [6] | [7] | [11] | [12] | [13] | [18] | [14] | [15] | [16]

Cc1oc(-c2ccccc2)nc1CCOc1cccc2c1ccn2CCC(=O)O
active: [1] 90.9 µM | [2] 79.8 µM | [4] 81.4 µM | [5] 68.6 µM
inactive: [3] | [17] | [6] | [7] | [8] | [9] | [10] | [11] | [12] | [13] | [14] | [15] | [16]

COc1ccc(S(=O)(=O)N2C(=O)[C@@](c3ccccc3OC)(N3C[C@H](O)C[C@H]3C(=O)N(C)C)c3cc(Cl)ccc32)c(OC)c1
inactive: [3] | [7] | [11] | [12] | [13] | [18] | [14] | [15]
active: [1] 34.8 µM | [2] 79 µM | [4] 79.5 µM | [17] 86.3 µM | [5] 74.9 µM | [8] 75 µM | [9] 77.4 µM | [10] 86.6 µM

Cc1cccc([N+](=O)[O-])c1C
inactive: [1] | [2] | [3] | [4] | [17] | [5] | [6] | [7] | [9] | [11] | [12] | [13] | [18] | [14] | [15] | [16]

O=[N+]([O-])C(CO)(CO)CO
inactive: [1] | [2] | [3] | [4] | [17] | [5] | [6] | [9] | [10] | [11] | [12] | [13] | [18] | [14] | [15] | [16]

CC(C)c1ccc(C(=O)N=C(N)N)cc1S(C)(=O)=O
inactive: [2] | [4] | [5] | [6] | [9] | [10] | [11] | [12] | [13] | [18] | [14] | [15] | [16]
active: [1] 10.2 µM | [3] 0.288 µM

C[Si]1(C)O[Si](C)(C)O[Si](C)(C)O[Si](C)(C)O1
inactive: [1] | [2] | [3] | [4] | [17] | [5] | [6] | [8] | [10] | [11] | [12] | [13] | [18] | [14] | [15] | [16]

Cc1ccc(C)c(O)c1C
inactive: [1] | [3] | [4] | [5] | [6] | [7] | [10] | [11] | [12] | [13] | [18] | [14] | [15]

Nc1nc(N)c2nc(CNc3ccc(C(=O)N[C@@H](CCC(=O)O)C(=O)O)cc3)cnc2n1
active: [17] 0.0118 µM | [5] 0.0308 µM | [6] 0.0381 µM | [7] 0.0688 µM | [20] 0.0491 µM | [8] 0.158 µM | [9] 0.0649 µM | [10] 0.0582 µM
inactive: [1] | [2] | [3] | [19] | [17] | [5] | [7] | [20] | [8] | [10] | [11] | [12] | [18] | [14] | [15] | [16]

CNCc1cc(F)ccc1Oc1ccc(Cl)c(Cl)c1
active: [1] 82.8 µM | [2] 74 µM | [4] 81.7 µM | [10] 64.4 µM
inactive: [3] | [5] | [6] | [7] | [20] | [8] | [9] | [11] | [12] | [13] | [14] | [15] | [16]

CCCCOC(=O)CCCCCCCCC(=O)OCCCC
inactive: [1] | [2] | [3] | [4] | [5] | [6] | [10] | [11] | [12] | [18] | [14] | [15] | [16]

Oc1ccc2c(c1)OC[C@@H](N1CCC(O)(c3ccc(F)cc3)CC1)[C@H]2O
inactive: [1] | [2] | [3] | [4] | [5] | [7] | [20] | [8] | [11] | [12] | [18] | [14] | [15] | [16]
